This passage reports binding signal results from publication PMC7862700, “An all-to-all approach to the identification of sequence-specific readers for epigenetic DNA modifications on cytosine”.

Assay in all cases: DAPPL (digital affinity profiling via proximity ligation, sequencing); 10 mM Tris-HCl pH 7.5, 50 mM NaCl, 1 mM DTT, 4% glycerol, room temperature, 30 min; GST-TFs on glutathione beads, 16-mer random dsDNA library, 0.1% formaldehyde crosslink after washing; high values mean tight binding
Assay [1] has as its target HSF1 (Homo sapiens, UniProt Q00613 1-529). As to conditions: protein: recombinant; tags: N-terminal GST; chain copies: 3; dsDNA, one strand shown. The method in brief:
(§1)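 A tag-only sample was pooled with DNA-barcoded human transcription factors that had been expressed in yeast as GST fusions and captured on glutathione beads. The pools were incubated for 30 min at room temperature with 200 nmole of a random double-stranded 16-mer DNA library in Tris/NaCl/DTT/glycerol buffer, then washed, crosslinked with 0.1% formaldehyde, proximity-ligated (BsaI/T4 ligase, 1 h, 37 °C), PCR-amplified and sequenced on an Illumina NextSeq500. Binding signal is each hexamer's read frequency for a factor divided by its frequency for the tag-only sample.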

In assay [2] the target is T1, SPIC (Homo sapiens, UniProt Q8N5J4 1-248).
T1 sequence: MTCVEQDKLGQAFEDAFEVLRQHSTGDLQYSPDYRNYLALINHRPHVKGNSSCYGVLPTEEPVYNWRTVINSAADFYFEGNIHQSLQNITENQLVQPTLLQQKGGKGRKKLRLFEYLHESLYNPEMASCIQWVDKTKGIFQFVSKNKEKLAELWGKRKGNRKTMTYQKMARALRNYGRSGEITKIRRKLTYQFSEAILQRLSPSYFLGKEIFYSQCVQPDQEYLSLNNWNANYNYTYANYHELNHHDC
The conditions noted are these: protein: recombinant; tags: N-terminal GST; dsDNA, one strand shown. The method in brief: as §1

Assay [3] has as its target T2, ELK1 (Homo sapiens, UniProt P19419 1-428).
T2 sequence: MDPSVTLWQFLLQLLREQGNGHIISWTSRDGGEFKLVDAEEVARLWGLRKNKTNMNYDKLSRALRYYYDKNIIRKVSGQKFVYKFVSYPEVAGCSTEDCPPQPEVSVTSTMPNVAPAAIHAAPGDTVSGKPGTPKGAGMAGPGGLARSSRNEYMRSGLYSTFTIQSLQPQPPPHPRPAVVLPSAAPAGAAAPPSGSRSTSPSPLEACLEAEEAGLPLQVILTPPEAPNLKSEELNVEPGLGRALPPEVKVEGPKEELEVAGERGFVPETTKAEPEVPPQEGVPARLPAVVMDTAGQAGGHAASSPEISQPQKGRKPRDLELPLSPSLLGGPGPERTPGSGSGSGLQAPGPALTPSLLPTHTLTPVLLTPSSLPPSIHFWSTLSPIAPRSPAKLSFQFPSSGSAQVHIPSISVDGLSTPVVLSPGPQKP
As to conditions: protein: recombinant; tags: N-terminal GST; dsDNA, one strand shown. The method in brief: as §1

Assay [4] deals with T3, GABPA (Homo sapiens, UniProt Q06546 1-454).
T3 sequence: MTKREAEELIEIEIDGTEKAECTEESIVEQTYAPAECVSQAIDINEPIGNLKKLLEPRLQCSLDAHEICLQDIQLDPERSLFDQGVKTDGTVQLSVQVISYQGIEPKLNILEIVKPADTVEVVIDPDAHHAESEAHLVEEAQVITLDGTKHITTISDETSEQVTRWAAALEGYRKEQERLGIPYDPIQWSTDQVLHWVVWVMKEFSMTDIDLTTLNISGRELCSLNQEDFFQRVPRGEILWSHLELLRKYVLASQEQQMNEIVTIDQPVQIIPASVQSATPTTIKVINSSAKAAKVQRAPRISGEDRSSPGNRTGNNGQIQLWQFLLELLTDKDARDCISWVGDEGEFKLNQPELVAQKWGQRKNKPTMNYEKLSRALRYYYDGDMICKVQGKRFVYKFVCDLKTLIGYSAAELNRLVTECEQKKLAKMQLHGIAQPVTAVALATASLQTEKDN
The conditions noted are these: protein: recombinant; tags: N-terminal GST; dsDNA, one strand shown. The method in brief:
as §1

Assay [5] addresses ELF1 (Homo sapiens, UniProt P32519 1-619). As to conditions: protein: recombinant; tags: N-terminal GST; dsDNA, one strand shown. The method in brief:
as §1

For assay [6], the target named is SPIB (Homo sapiens, UniProt Q01892 1-262). As to conditions: protein: recombinant; tags: N-terminal GST; dsDNA, one strand shown. The method in brief: as §1
The target of assay [7] is T4, ELK3 (Homo sapiens, UniProt P41970 1-407).
T4 sequence: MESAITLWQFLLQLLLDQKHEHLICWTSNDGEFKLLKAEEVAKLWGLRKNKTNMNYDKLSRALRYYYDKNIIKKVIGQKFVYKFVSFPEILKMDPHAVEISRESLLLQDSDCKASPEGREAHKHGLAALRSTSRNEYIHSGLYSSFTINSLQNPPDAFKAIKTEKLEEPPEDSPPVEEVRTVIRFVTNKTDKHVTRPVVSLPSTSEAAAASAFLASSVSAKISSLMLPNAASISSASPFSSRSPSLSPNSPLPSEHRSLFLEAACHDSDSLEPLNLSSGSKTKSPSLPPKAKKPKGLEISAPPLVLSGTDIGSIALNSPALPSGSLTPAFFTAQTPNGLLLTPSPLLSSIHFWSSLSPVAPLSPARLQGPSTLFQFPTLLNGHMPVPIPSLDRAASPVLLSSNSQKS
The conditions noted are these: protein: recombinant; tags: N-terminal GST; dsDNA, one strand shown. The method in brief: as §1

For assay [8], the target named is T5, FEV (Homo sapiens, UniProt Q99581 1-238).
T5 sequence: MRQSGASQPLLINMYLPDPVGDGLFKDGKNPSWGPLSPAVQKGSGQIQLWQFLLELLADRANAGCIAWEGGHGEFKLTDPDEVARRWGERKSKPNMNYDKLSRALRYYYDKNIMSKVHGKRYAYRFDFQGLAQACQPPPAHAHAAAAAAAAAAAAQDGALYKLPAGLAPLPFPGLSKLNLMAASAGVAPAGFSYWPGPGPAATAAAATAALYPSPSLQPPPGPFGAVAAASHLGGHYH
The conditions noted are these: protein: recombinant; tags: N-terminal GST; dsDNA, one strand shown. The method in brief: as §1

Assay [9] deals with T6, ELK4 (Homo sapiens, UniProt P28324-2 1-405).
T6 sequence: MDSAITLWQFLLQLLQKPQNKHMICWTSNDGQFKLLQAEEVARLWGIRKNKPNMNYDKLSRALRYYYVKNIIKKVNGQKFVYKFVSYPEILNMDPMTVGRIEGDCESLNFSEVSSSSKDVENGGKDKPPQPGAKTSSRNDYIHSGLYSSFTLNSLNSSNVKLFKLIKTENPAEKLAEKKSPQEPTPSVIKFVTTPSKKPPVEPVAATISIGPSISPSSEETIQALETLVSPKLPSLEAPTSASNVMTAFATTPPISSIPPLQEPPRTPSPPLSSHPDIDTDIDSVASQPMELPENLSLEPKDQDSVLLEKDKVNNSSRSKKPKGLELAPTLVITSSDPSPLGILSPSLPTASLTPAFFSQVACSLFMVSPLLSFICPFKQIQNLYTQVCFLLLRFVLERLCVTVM
The conditions noted are these: protein: recombinant; tags: N-terminal GST; dsDNA, one strand shown. The method in brief: as §1

Assay [10] addresses CRX (Homo sapiens, UniProt O43186 1-299). As to conditions: protein: recombinant; tags: N-terminal GST; dsDNA, one strand shown. The method in brief: as §1
The target of assay [11] is T7, ERF (Homo sapiens, UniProt P50548 1-548).
T7 sequence: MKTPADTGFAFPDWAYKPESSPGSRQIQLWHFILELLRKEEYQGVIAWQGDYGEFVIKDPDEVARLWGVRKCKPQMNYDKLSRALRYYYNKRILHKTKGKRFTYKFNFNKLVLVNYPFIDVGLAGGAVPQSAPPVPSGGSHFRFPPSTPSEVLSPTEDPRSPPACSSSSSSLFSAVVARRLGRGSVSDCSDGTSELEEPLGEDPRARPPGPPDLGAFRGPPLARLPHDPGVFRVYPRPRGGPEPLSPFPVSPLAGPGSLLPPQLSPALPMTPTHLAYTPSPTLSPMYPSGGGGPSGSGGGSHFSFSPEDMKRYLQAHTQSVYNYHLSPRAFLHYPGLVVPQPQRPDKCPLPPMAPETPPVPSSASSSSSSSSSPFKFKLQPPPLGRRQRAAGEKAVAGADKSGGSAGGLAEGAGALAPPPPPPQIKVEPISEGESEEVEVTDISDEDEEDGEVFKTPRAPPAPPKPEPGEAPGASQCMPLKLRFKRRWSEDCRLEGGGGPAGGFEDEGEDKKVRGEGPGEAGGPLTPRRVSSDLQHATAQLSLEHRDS
The conditions noted are these: protein: recombinant; tags: N-terminal GST; dsDNA, one strand shown. The method in brief:
as §1

Assay [12] addresses T8, ETV3L (Homo sapiens, UniProt Q6ZN32 1-361).
T8 sequence: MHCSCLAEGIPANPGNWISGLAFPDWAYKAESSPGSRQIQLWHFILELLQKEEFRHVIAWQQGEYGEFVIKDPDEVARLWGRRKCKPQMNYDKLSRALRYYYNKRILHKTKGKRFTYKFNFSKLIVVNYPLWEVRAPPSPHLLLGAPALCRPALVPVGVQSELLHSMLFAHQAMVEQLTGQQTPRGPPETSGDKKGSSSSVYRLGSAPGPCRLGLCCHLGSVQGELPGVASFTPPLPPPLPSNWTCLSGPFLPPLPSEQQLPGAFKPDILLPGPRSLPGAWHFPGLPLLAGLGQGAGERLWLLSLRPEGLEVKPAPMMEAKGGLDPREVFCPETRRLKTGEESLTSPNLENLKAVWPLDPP
As to conditions: protein: recombinant; tags: N-terminal GST; dsDNA, one strand shown. The method in brief: as §1

Assay [13] has as its target T9, ETS2 (Homo sapiens, UniProt P15036 1-469).
T9 sequence: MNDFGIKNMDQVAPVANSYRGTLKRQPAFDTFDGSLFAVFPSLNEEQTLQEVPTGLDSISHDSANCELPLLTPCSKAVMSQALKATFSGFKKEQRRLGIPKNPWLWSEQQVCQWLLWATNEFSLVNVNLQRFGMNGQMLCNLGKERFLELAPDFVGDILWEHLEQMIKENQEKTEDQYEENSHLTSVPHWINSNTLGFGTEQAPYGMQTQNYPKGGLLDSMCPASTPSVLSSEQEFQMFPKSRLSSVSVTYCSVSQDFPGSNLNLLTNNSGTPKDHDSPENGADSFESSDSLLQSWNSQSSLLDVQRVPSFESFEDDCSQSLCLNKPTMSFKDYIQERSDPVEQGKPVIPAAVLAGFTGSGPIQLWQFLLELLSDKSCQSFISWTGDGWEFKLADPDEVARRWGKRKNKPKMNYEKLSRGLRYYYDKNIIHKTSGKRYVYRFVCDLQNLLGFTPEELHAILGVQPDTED
As to conditions: protein: recombinant; tags: N-terminal GST; dsDNA, one strand shown. The method in brief: as §1

Assay [14] concerns the target T10, SPDEF (Homo sapiens, UniProt O95238 1-335).
T10 sequence: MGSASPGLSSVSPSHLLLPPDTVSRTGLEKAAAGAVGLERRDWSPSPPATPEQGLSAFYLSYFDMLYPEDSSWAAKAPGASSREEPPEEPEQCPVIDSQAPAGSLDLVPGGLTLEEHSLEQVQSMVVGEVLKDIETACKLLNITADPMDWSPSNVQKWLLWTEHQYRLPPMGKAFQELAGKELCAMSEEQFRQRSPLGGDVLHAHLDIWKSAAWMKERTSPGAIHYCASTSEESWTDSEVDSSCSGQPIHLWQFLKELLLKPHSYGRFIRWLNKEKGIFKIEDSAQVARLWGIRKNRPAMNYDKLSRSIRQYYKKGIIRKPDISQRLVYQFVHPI
As to conditions: protein: recombinant; tags: N-terminal GST; dsDNA, one strand shown. The method in brief: as §1

The target of assay [15] is T11, ETV7 (Homo sapiens, UniProt Q9Y603 1-341).
T11 sequence: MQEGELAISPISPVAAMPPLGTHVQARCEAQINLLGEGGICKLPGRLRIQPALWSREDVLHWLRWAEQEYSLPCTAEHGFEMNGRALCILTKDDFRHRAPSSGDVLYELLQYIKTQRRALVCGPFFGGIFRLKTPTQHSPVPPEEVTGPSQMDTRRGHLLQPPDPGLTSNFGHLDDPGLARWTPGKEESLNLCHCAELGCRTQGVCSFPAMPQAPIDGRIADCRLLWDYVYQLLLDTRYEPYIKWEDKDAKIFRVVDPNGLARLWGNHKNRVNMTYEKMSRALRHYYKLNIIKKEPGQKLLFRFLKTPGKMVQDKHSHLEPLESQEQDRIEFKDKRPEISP
The conditions noted are these: protein: recombinant; tags: N-terminal GST; dsDNA, one strand shown. The method in brief:
as §1

For assay [16], the target named is T12, ETV3 (Homo sapiens, UniProt P41162-2 1-143).
T12 sequence: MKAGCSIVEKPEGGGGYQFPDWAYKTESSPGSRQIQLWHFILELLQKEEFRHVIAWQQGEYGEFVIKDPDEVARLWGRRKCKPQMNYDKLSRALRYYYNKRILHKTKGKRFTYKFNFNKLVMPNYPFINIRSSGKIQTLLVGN
The conditions noted are these: protein: recombinant; tags: N-terminal GST; dsDNA, one strand shown. The method in brief: as §1

Sequence of HSF1 (Q00613 whole entry, the tested form may be a part): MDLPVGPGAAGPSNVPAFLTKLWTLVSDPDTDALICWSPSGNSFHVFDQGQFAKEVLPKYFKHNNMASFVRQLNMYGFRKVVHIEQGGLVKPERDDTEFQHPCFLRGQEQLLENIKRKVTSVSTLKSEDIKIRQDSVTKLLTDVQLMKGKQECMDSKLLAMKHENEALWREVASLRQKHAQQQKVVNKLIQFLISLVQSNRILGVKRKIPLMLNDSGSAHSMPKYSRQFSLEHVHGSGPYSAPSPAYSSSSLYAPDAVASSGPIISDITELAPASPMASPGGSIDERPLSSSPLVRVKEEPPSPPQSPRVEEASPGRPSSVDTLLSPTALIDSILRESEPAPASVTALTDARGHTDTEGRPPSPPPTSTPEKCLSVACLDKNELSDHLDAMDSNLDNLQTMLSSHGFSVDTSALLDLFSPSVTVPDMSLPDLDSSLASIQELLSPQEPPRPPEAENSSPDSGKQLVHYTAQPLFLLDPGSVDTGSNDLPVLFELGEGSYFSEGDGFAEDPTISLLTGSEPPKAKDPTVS
Sequence of SPIB (Q01892 whole entry): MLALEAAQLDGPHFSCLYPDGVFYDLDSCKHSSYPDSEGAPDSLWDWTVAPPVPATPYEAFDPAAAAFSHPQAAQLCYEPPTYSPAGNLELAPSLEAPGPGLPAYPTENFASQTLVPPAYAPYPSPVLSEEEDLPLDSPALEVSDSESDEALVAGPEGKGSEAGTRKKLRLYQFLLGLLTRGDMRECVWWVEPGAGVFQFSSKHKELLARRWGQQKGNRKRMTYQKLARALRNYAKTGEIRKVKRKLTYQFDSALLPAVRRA
Sequence of CRX (O43186 whole entry): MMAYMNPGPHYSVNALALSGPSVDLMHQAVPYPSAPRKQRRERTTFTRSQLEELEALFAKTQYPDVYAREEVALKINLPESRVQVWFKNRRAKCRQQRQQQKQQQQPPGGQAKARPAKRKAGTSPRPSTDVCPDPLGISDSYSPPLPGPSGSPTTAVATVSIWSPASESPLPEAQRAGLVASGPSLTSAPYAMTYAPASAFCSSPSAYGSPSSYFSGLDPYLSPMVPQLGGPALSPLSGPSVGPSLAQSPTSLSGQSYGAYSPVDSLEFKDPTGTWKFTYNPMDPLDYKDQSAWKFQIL
Sequence of ELF1 (P32519 whole entry): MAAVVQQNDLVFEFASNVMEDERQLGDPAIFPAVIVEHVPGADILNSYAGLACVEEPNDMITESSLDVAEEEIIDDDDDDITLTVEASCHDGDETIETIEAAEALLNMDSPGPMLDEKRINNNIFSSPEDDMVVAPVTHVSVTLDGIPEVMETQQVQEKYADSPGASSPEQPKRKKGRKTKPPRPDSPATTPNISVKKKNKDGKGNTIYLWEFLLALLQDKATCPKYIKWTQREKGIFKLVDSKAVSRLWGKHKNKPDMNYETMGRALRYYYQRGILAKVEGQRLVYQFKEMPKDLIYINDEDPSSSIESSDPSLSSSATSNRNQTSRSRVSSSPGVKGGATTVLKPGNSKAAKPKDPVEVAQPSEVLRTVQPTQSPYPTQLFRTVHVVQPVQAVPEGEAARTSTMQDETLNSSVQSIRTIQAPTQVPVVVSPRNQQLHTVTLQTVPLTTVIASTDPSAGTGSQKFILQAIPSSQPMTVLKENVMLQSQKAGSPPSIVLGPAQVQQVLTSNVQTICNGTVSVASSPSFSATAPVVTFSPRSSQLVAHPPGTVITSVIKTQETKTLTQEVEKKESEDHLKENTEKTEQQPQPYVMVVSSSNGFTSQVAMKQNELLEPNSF

Consider GTCTAG, for which the binding signal in [1] is 1.48 fold enrichment (6-mer frequency, TF over GST control).

As for GCAGAA, the binding signal in assay [1] was 1.15 fold enrichment (6-mer frequency, TF over GST control); in assay [2], 1.03 fold enrichment (6-mer frequency, TF over GST control).

Regarding TCGCAT, the binding signal in assay [3] is 1.06 fold enrichment (6-mer frequency, TF over GST control); in assay [4], 1.02 fold enrichment (6-mer frequency, TF over GST control); in [5] it was 1.04 fold enrichment (6-mer frequency, TF over GST control); in assay [6], 1.06 fold enrichment (6-mer frequency, TF over GST control); in [7], 1.01 fold enrichment (6-mer frequency, TF over GST control); in [8], 1.08 fold enrichment (6-mer frequency, TF over GST control). Moreover, the binding signal in [1] was 1.04 fold enrichment (6-mer frequency, TF over GST control); in [2], 1.02 fold enrichment (6-mer frequency, TF over GST control); in [9], 1.08 fold enrichment (6-mer frequency, TF over GST control); in [10] it was 1.15 fold enrichment (6-mer frequency, TF over GST control); in assay [11], 1.07 fold enrichment (6-mer frequency, TF over GST control); in [12] it was 1.03 fold enrichment (6-mer frequency, TF over GST control). The binding signal in assay [13] was 1.04 fold enrichment (6-mer frequency, TF over GST control); in assay [14] it was 1.03 fold enrichment (6-mer frequency, TF over GST control); in assay [15], 1.01 fold enrichment (6-mer frequency, TF over GST control); in [16] it was 1.03 fold enrichment (6-mer frequency, TF over GST control).
